Records with an inconclusive call do not appear. The source made the active and inactive calls. Unless noted, calls follow the shape of the dose curve; as a rule, active = well fitted curve in the direction sought with a large enough effect; inconclusive = small, poorly fitted or top-dose-only effect, or another doubt; inactive = no such curve, though single readings can be large; an effect the other way counts as inactive or inconclusive.
Key:
[1] = NS1 protein of Zika virus - qHTS assay to identify small molecule inhibitors in human HEK 293 cells (AID 1347053); also: series mostly up to about 46 µM; nearly all actives have a fitted effect of over 55% in size
Procedure, shortened: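 Compound-treated (1 h pre-infection) HEK 293 cells infected with ZIKV MR766, MOI = 0.5; after 24 h at 37 C, NS1 read by TR-FRET; data normalized to uninfected and infected controls.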

[2] = target: T1, Tyrosine-protein phosphatase non-receptor type substrate 1 (Homo sapiens) + Leukocyte surface antigen CD47 (Homo sapiens) (UniProt P78324+Q08722); test: CD47-SIRPalpha protein protein interaction - LANCE assay qHTS validation (AID 1347057; active = well fitted curve in the direction sought with a large enough effect in the signal ratio, with a control signal flat, not every such curve was filed as active; the % refers to the signal ratio; also: series mostly up to about 38 µM)
T1 sequence (P78324 whole entry, looked up, the tested form may be a part): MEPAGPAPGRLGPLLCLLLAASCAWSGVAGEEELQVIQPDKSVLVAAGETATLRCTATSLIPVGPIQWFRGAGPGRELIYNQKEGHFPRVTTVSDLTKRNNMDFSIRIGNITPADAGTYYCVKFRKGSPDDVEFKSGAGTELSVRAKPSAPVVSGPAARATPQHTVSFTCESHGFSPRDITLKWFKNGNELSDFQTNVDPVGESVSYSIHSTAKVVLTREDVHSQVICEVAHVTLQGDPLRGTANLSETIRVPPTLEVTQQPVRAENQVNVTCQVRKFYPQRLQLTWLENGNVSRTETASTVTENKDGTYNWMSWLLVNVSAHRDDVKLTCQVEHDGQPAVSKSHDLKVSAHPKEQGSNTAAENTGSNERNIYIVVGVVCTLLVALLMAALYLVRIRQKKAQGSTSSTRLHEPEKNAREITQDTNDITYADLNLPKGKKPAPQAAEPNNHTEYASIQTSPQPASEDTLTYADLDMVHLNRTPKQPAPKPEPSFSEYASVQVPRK
T1 sequence (Q08722 whole entry, looked up, the tested form may be a part): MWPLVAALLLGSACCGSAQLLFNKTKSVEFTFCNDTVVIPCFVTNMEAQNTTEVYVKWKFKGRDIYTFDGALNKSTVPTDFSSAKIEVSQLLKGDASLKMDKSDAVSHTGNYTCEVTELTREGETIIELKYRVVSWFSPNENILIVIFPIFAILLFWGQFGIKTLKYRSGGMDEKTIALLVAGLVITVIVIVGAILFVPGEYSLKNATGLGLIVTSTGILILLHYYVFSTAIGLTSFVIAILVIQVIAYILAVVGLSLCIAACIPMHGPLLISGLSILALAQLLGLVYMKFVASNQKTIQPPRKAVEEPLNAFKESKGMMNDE
Procedure, shortened: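 Inhibition of soluble CD47/SIRPalpha ectodomain association by titrated compounds, measured as 665/615 nm time-resolved FRET ratio after sequential 30 min room-temperature incubations.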

[3] = target: T1, Tyrosine-protein phosphatase non-receptor type substrate 1 (Homo sapiens) + Leukocyte surface antigen CD47 (Homo sapiens); test: CD47-SIRPalpha protein protein interaction - HTRF assay qHTS validation (AID 1347058; active = well fitted curve in the direction sought with a large enough effect in the signal ratio, not every such curve was filed as active; the % refers to the signal ratio; also: series mostly up to about 38 µM)
Procedure, shortened: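 Soluble extracellular domains (6His-CD47, Avi-tag-biotinylated SIRPalpha) in PBS pH 7.4 with 0.05% IGEPAL CA-630. Compounds were preincubated 30 min at RT with CD47 and anti-His-Eu, then SIRPalpha and SAV-XL665 were added. TR-FRET 665/615 ratio.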

[4] = target: T1, Tyrosine-protein phosphatase non-receptor type substrate 1 (Homo sapiens) + Leukocyte surface antigen CD47 (Homo sapiens); test: CD47-SIRPalpha protein protein interaction - Alpha assay qHTS validation (AID 1347059);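 also: bead proximity luminescence from CD47 binding SIRPalpha after compound preincubation with SIRPalpha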
Procedure, shortened: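 In PBS (pH 7.4) with 0.05% IGEPAL CA-630, compound is preincubated with biotin-Avi-SIRPalpha ectodomain before His-CD47 ectodomain and affinity beads are added. Light-protected room-temperature incubations; AlphaScreen readout.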

[5] = target: Parathyroid hormone/parathyroid hormone-related peptide receptor (Homo sapiens) (UniProt Q03431); test: qHTS for PTHR1 Agonists: Optimization Screen against the NCGC LOPAC library (AID 1347079);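 also: GloSensor cAMP luminescence in HEK-293 GP2 cells expressing human PTHR1 with IBMX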; also: potency is read from the fitted curve at half-maximal effect
Chain of Parathyroid hormone/parathyroid hormone-related peptide receptor (Homo sapiens) (Q03431 whole entry, looked up): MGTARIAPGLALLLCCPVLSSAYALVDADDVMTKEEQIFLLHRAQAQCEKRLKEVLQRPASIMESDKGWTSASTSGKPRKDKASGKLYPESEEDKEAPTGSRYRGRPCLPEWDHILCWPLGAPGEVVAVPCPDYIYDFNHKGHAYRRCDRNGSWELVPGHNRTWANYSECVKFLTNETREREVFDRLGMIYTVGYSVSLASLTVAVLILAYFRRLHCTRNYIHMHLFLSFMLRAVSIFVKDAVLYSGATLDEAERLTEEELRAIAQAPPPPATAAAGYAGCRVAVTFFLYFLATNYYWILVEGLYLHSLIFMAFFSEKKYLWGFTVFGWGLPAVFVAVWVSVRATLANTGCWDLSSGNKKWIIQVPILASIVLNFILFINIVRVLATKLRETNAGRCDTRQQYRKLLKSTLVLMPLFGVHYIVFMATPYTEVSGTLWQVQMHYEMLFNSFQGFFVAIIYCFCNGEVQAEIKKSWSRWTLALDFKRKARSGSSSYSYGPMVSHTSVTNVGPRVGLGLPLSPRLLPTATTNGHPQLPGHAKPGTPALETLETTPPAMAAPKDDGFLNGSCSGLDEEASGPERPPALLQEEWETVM
Procedure, shortened: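 Signal increase flags agonism. GP2 cells, derived from HEK-293, express human PTHR1 and a GloSensor cAMP construct.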

[6] = tested on: Zika virus NS2B-NS3 protease (unlinked); test: Optimization of GU AMC qHTS for Zika virus inhibitors: Unlinked NS2B-NS3 protease assay (AID 1347151); also: nearly all actives have a fitted effect of over 80% in size; also: potency is read from the fitted curve at half-maximal effect
Procedure, shortened: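 Noncovalent NS2B hydrophilic domain–NS3 protease complex (25 nM final) in 10 mM Tris-HCl pH 8.0, 0.01% Tween 20; AMC substrate, room temperature 15 min (~20% conversion); fluorescence change normalized, 4-parameter Hill fit.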

[7] = target: N-terminal Xaa-Pro-Lys N-methyltransferase 1 (Homo sapiens) (UniProt Q9BV86); test: qHTS Assay for Inhibitors of N-terminal methyltransferase 1 (NTMT1): LOPAC validation of the NTMT1 SAHH-coupled ThioGlo3 Assay (AID 1347143);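 also: SAH from peptide methylation measured as thiol fluorescence via SAHH coupling and ThioGlo3; nearly all actives have a fitted effect of over 70% in size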; also: potency is read from the fitted curve at half-maximal effect
Chain of N-terminal Xaa-Pro-Lys N-methyltransferase 1 (Homo sapiens) (Q9BV86 whole entry, looked up): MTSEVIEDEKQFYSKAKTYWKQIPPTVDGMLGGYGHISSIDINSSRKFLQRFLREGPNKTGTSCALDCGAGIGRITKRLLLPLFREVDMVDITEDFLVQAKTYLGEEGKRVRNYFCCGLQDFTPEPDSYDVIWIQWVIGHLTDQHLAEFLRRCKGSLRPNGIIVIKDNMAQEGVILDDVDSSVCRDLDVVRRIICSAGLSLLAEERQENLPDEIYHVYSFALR
Procedure, shortened: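 In this qHTS pilot against the LOPAC set, 125nM NTMT1 met compounds tested at multiple concentrations, and fluorescence was normalized to background.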

[8] = tested on: Zika virus NS2B-NS3 protease (unlinked complex); test: Confirmatory screen GU AMC qHTS for Zika virus inhibitors (AID 1347153); also: nearly all actives have a fitted effect of over 70% in size; also: potency is read from the fitted curve at half-maximal effect
Procedure, shortened: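 Unlinked enzyme 25 nM, Tris pH 8.0/0.01% Tween 20; cpd 15 min RT, dark; + AMC substrate 10 µM (Km 18.3 µM); 340/450 nm read at t0 and 15 min; % inhibition → 4-param fit.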

Measured: Potency

CC(C)(C)NCC(O)COc1cccc2[nH]c(=O)[nH]c12 (stereo not given)
not listed: [7] | [8]
inactive: all other assays above

COCc1nc2c([nH]1)c(=O)n(C)c(=O)n2CC(C)C
not listed: [7] | [8]
inactive: all other assays above

Nc1ccc(CCNc2ncnc3c2ncn3C2OC(CO)C(O)C2O)cc1 (stereo not given)
not listed: [7] | [8]
inactive: all other assays above

Oc1cc2c(cc1O)C(c1ccccc1)CNCC2 (stereo not given)
not listed: [7] | [8]
inactive: all other assays above

C[C@H]1CC2C3CCC4=CC(=O)C=C[C@]4(C)[C@@]3(Cl)[C@@H](O)C[C@]2(C)[C@@]1(O)C(=O)CO (stereo not given in full)
inactive: [1] | [2] | [3] | [5] | [7]

CCSC(=N)N
not listed: [5] | [8]
inactive: all other assays above

N[C@@H](Cc1ccc(F)cc1)C(=O)O
not listed: [4] | [8]
inactive: all other assays above

NC(=O)CNCCC(c1ccccc1)c1ccccc1
not listed: [4] | [8]
inactive: all other assays above

Nc1ncnc2c1c(-c1ccc(Oc3ccccc3)cc1)cn2C1CCCC1
inactive: [1] | [2] | [3] | [5]
active: [7] 79.4 µM | [6] 23.8 µM

NC1(C(=O)O)CCc2cc(C(=O)O)ccc21 (stereo not given)
active: [7] 50.1 µM
inactive: [1] | [2] | [3] | [5]

CO/N=C(\C(=O)N[C@@H]1C(=O)N2C(C(=O)O)=C(CSc3nc(=O)c(O)nn3C)CSC12)c1csc(N)n1 (stereo not given in full)
inactive: [1] | [2] | [3] | [5] | [6]

N[C@H](C(=O)O)[C@H]1C[C@@H]1C(=O)O
not listed: [5] | [8]
inactive: all other assays above

O=C(O)C1=CCNCC1
inactive: [1] | [2] | [3] | [5] | [6]

CCCc1c(-c2ccc(O)cc2)nn(-c2ccc(O)cc2)c1-c1ccc(O)cc1
inactive: [1] | [2] | [3] | [5]

N[C@@H](CS(=O)O)C(=O)O
not listed: [5] | [8]
inactive: all other assays above

NC(N)=NC(N)=Nc1cccc(Cl)c1
not listed: [4] | [8]
inactive: all other assays above

CC(C)NCC(O)COc1ccc(CC(N)=O)cc1 (stereo not given)
not listed: [5] | [8]
inactive: all other assays above

COc1cc(/C=C(\C#N)C(=O)Nc2nnc(C(F)(F)F)s2)ccc1OCc1ccc(C(F)(F)F)cc1C(F)(F)F
active: [7] 56.2 µM | [6] 2.12 µM | [8] 15.2 µM
not listed: [4]
inactive: all other assays above

CC(C)Cn1c(=O)n(C)c(=O)c2[nH]cnc21
active: [5] 4.23 µM
not listed: [4] | [8]
inactive: all other assays above

O=C(O)C1=CCCNC1
inactive: [1] | [2] | [3] | [4] | [6]

NCC(O)c1ccc(O)c(O)c1 (stereo not given)
inactive: [1] | [2] | [3] | [5] | [6]

Cc1cccc(C(=O)NCN2CCN(c3ccccc3C#N)CC2)c1
active: [6] 26.7 µM
not listed: [5] | [7]
inactive: all other assays above

CNc1cc(NS(=O)(=O)c2ccc(N)cc2)nc(NC)n1
not listed: [5] | [8]
inactive: all other assays above

C#CC(N)CCC(=O)O (stereo not given)
not listed: [4] | [8]
inactive: all other assays above

O=C1OC(=O)C2C3CCC(O3)C12 (stereo not given)
not listed: [4] | [8]
inactive: all other assays above

N[C@H](C(=O)O)[C@H](Cc1ccccc1)C(=O)O
inactive: [1] | [2] | [3] | [4] | [6]

COc1ccc2c(c1)CCC1C2CC[C@@]2(C)C1CC[C@@H]2NCCCCCCN1C(=O)C=CC1=O (stereo not given in full)
not listed: [4] | [8]
inactive: all other assays above

O=C(O)C1=CCCN(CCON=C(c2ccccc2)c2ccccc2)C1
inactive: [1] | [2] | [3] | [4] | [6]

CC1CNCCN1S(=O)(=O)c1cccc2cnccc12 (stereo not given)
not listed: [4] | [8]
inactive: all other assays above

Cn1c(=O)c2c(nc(/C=C/c3cccc(Cl)c3)n2C)n(C)c1=O
inactive: [1] | [2] | [3] | [5]
active: [6] 11.9 µM
